Experimental data published in PubChem BioAssay (Tox21).
Inconclusive results are not listed. Where a call stands in place of a potency, no number is given. Calls of active or inactive are those of the source. Unless noted, calls follow the shape of the dose curve; as a rule, active = well fitted cell-killing curve with a large enough effect in the repeat runs; inconclusive = weak or mixed curves, or effect the other way; inactive = no such curve, though single readings can be large or run the other way.

Columns and labels:
[1] = molecular target: Bile acid receptor (Homo sapiens) (UniProt Q96RI1); test: qHTS assay to identify small molecule antagonists of the farnesoid-X-receptor (FXR) signaling pathway (AID 743217; active = well fitted inhibition curve with a large enough effect in the signal ratio in the repeat runs, not every such curve was filed as active; the % refers to the signal ratio; also: potency is read from the fitted curve at half-maximal effect); conditions: HEK293T FXR-UAS-bla, beta-lactamase ratio, CDCA-stimulated, 16 h; series mostly up to 62.6 µM
Chain of Bile acid receptor (Homo sapiens) (Q96RI1 whole entry, looked up): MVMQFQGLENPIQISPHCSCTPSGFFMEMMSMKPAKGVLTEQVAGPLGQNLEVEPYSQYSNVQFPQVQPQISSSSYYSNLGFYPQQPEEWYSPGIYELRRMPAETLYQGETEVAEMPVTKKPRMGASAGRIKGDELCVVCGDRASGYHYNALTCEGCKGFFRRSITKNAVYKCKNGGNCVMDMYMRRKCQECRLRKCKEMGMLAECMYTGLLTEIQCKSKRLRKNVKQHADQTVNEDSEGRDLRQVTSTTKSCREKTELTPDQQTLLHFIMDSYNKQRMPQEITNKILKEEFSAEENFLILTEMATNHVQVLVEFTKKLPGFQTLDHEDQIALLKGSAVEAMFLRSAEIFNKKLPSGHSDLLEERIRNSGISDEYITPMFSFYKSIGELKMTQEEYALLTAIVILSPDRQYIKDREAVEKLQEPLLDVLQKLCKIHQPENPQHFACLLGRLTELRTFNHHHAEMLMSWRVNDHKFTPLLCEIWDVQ
Summary of the method: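 GeneBLAzer FXR-UAS-bla HEK 293T, CDCA-stimulated (50 uM final). Compound treatment 16 h, 37 °C. Detection: beta-lactamase cleavage of B/G FRET substrate, fluorescence.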

[2] = qHTS assay to identify small molecule agonists of the farnesoid-X-receptor (FXR) signaling pathway - cell viability counter screen (AID 743218); conditions: FXR-bla HEK293T viability, CellTiter-Glo luminescence, 16 h; series mostly up to 62.6 µM; also: nearly all actives have a fitted effect of over 45% in size; also: potency is read from the fitted curve at half-maximal effect
Summary of the method: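 Parallel cytotoxicity test: compound-treated (16 h, 37 C) HEK 293T FXR-bla reporter cells were lysed with CellTiter-Glo and luminescence recorded.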

[3] = molecular target: Bile acid receptor (Homo sapiens) (UniProt Q96RI1); test: qHTS assay to identify small molecule agonists of the farnesoid-X-receptor (FXR) signaling pathway (AID 743220; active = well fitted activation curve with a large enough effect in the signal ratio in the repeat runs, not every such curve was filed as active; the % refers to the signal ratio; also: potency is read from the fitted curve at half-maximal effect); conditions: HEK293T FXR-UAS-bla, beta-lactamase FRET ratio, 16 h; series mostly up to 62.6 µM
Summary of the method: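 Beta-lactamase reporter under UAS control in GeneBLAzer FXR HEK 293T cells (5000/well) measured with LiveBLAzer FRET substrate after 2 h at room temperature. Compound exposure lasted 16 h at 37C.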

[4] = qHTS assay to identify small molecule antagonists of the farnesoid-X-receptor (FXR) signaling pathway - cell viability counter screen (AID 743221; active = well fitted cell-killing curve with a large enough effect in the repeat runs, not every such curve was filed as active; also: nearly all actives have a fitted effect of over 50% in size; also: potency is read from the fitted curve at half-maximal effect); conditions: FXR-bla HEK293T viability, CellTiter-Glo luminescence, 16 h; series mostly up to 62.6 µM
Summary of the method: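 Cytotoxicity is taken from ATP luminescence (CellTiter-Glo, 30 min, room temperature) in FXR-bla HEK 293T cells previously incubated 16 h at 37 C with compound and chenodeoxycholic acid at 50 uM final.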

[5] = molecular target: Vitamin D3 receptor (Homo sapiens) (UniProt P11473); test: qHTS assay to identify small molecule antagonists of the vitamin D receptor (VDR) signaling pathway (AID 743223; active = well fitted inhibition curve with a large enough effect in the signal ratio in the repeat runs, not every such curve was filed as active; the % refers to the signal ratio; also: potency is read from the fitted curve at half-maximal effect); conditions: VDR-UAS-bla HEK293T, beta-lactamase FRET ratio, 16 h; series mostly up to 61 µM
Chain of Vitamin D3 receptor (Homo sapiens) (P11473 whole entry, looked up): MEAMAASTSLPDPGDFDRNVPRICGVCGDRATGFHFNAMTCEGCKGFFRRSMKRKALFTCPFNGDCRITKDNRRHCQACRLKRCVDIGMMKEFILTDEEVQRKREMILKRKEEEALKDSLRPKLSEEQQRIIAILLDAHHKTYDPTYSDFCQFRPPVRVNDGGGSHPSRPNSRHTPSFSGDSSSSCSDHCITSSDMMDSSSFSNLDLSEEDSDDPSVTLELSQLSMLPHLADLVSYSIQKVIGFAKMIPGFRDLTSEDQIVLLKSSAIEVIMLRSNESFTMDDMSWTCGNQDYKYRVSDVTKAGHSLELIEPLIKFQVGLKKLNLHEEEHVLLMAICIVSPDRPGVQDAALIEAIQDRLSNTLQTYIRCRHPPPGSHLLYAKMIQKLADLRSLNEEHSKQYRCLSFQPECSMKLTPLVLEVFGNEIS
Summary of the method: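 Quantitative HTS in VDR-bla reporter cells stimulated with 1alpha,25-dihydroxyvitamin D3, 3 nM final. Compound exposure 16 h, 37C, 5% CO2. Read-out: beta-lactamase FRET substrate fluorescence, 2 h RT.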

[6] = molecular target: Peroxisome proliferator-activated receptor delta (Homo sapiens) (UniProt Q03181); test: qHTS assay to identify small molecule antagonists of the peroxisome proliferator-activated receptor delta (PPARd) signaling pathway (AID 743215; active = well fitted inhibition curve with a large enough effect in the signal ratio in the repeat runs, not every such curve was filed as active; the % refers to the signal ratio;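 also: cells stimulated with agonist L165041 at 300 nM final during compound exposure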; also: potency is read from the fitted curve at half-maximal effect); conditions: HEK293H PPARd-UAS-bla, beta-lactamase FRET ratio, antagonist, 17 h; series mostly up to 62 µM
Chain of Peroxisome proliferator-activated receptor delta (Homo sapiens) (Q03181 whole entry, looked up): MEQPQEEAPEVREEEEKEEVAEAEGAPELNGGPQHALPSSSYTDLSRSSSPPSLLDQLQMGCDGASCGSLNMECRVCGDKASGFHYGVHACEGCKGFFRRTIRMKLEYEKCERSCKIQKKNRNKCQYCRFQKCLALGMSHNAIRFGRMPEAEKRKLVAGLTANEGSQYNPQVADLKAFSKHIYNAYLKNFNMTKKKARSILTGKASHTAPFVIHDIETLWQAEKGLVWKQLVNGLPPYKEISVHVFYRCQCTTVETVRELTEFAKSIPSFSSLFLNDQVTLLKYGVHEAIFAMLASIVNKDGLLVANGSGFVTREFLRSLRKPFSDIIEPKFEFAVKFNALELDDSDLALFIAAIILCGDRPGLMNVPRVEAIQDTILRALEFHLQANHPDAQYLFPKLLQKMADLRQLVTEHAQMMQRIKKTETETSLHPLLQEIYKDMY
Summary of the method: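 HEK293H UAS-bla, PPARd; agonist L165041 300 nM final with cpd in DMSO; 37 C 17 h; FRET substrate, RT 2 h; fluorescence intensity.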

[7] = molecular target: Vitamin D3 receptor (Homo sapiens) (UniProt P11473); test: qHTS assay to identify small molecule agonists of the vitamin D receptor (VDR) signaling pathway (AID 743222; calls by dose curve); conditions: HEK293T VDR-UAS-bla, beta-lactamase FRET ratio, 16 h; series mostly up to 63.5 µM
Summary of the method: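 In VDR-bla cells, compound-induced beta-lactamase expression is quantified by FRET substrate fluorescence. Treatment lasts 16 h at 37C; substrate develops 2 h at room temperature.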

[8] = qHTS assay to identify small molecule agonists of the vitamin D receptor (VDR) signaling pathway - cell viability counter screen (AID 743224); conditions: VDR-bla HEK293T viability, CellTiter-Glo luminescence, 16 h; series mostly up to 62.6 µM; also: nearly all actives have a fitted effect of over 50% in size; also: potency is read from the fitted curve at half-maximal effect
Summary of the method: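 Plated VDR-bla cells (4 h, 37C) received compound, incubated 16 h, then LiveBLAzer substrate 2 h RT; CellTiter-Glo added afterwards, luminescence read at 30 min.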

Row | Compound | Potency [1] | Potency [2] | Potency [3] | Potency [4] | Potency [5] | Potency [6] | Potency [7] | Potency [8]
1 | O=C(O)Cc1ccc(OCCNC[C@H](O)c2ccccc2)cc1 | inactive | inactive | inactive | inactive | inactive | – | – | –
2 | NC(=O)C(=O)N/N=C/c1ccc([N+](=O)[O-])o1 | – | inactive | – | inactive | – | inactive | – | –
3 | Clc1ccc(C(Cn2ccnc2)OCc2c(Cl)cccc2Cl)c(Cl)c1 (stereo unspecified) | 21.1 µM (active) | 21.1 µM (active) | 10.6 µM (active) | 26.6 µM (active) | – | – | inactive | 33.5 µM (active)
4 | CCCCCCCC/C=C/CCCOC(C)=O | inactive | inactive | inactive | inactive | inactive | – | inactive | –
5 | C[C@@H]1CC[C@H]2C(C)(C)[C@H]3C[C@@]12CC[C@@]3(C)O | inactive | – | inactive | inactive | – | inactive | – | –
6 | c1cc2c3c(c1)ccc1cccc(c13)C2 | – | – | – | inactive | – | inactive | inactive | 56.1 µM (active)
7 | O=C1NC2CCCCN2C12CCN(CCCN1c3ccccc3CCc3ccc(Cl)cc31)CC2 (stereo unspecified) | – | 23.7 µM (active) | inactive | 29.8 µM (active) | – | 29.8 µM (active) | inactive | –
8 | O=C1C=CC(=O)N1c1ccccc1 | 54.9 µM (active) | 49 µM (active) | – | – | 12.3 µM (active) | – | – | –
9 | Cc1cc2c(C(C)C)c(O)c(O)c(C=O)c2c(O)c1-c1c(C)cc2c(C(C)C)c(O)c(O)c(C=O)c2c1O | – | 10.6 µM (active) | – | 16.8 µM (active) | – | 18.8 µM (active) | – | 11.9 µM (active)
10 | c1cc(OCC2CO2)cc(OCC2CO2)c1 (stereo unspecified) | inactive | inactive | – | inactive | – | – | – | –
11 | Cc1ccc(CCn2c3c(c4cc(Cl)ccc42)CN(C)CC3)cn1 | – | – | inactive | – | – | inactive | – | inactive
